The values that follow come from PubChem BioAssay (NCI).

Structures are written as SMILES. Compounds without any hit were thinned out: in the full panel of roughly 83,000, 20% have a hit.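 Cell lines were cultured in 96-well plates, exposed to a single compound concentration, and assessed for percent growth 48 hours later.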 Unmarked numbers belong to inactive results. The source made the active and inactive calls.

The test deals with A549/ATCC NSCLC. Description: NCI-60 one-dose screen, 48 h (100 = growth as untreated, 0 = no growth, -100 = all killed). As to conditions: 10 µM unless noted. How it is done: Growth inhibition of the A549/ATCC human Non-Small Cell Lung tumor cell line is measured as a screen for anti-cancer activity. Cells are grown in 96 well plates and exposed to the test compound for 48 hours. Compounds are tested at a single concentration, which is 10^-5 M for most compounds. The reported endpoint is percent growth (GI% or GIPRCNT), where numbers from 0 - 100% represent growth inhibition, and numbers from -100% - 0 represent cell death. For example, a value of 40 represents 60% growth inhibition. A value of 0 means no net growth occurred over the course of the experiment. A value of -40 indicates 40% of cells at the beginning of the experiment died by the end of the experiment. A value of -100 means all cells are dead at the end of the experiment.
NCI-60 Human Tumor Cell Lines Screen was performed using the standard one-dose NCI protocol, which is described in more detail at https://dtp.cancer.gov/discovery_development/nci-60/default.htm.
Compounds with GIPRCNT values below 10 were considered active. Activity score was based on GIPRCNT using the following formula: […]
Score is 0 for GIPRCNT values of 100 or above, 50 for GIPRCNT values of 0, and 100 for GIPRCNT values of -100.
For `C=C(C)[C@@H]1CC[C@]2(C(N)=O)CC[C@]3(C)[C@H](CC[C@@H]4[C@@]5(C)C/C(=C/c6cccnc6)[C@H](O)C(C)(C)[C@@H]5CC[C@]43C)[C@@H]12`, the growth is 23.1% [100 µM].
With `C#CCC(C(=O)OCC)C(=O)OCC` the figure was 100%.
In the case of `O=C(CSc1nc2ccc([N+](=O)[O-])cc2[nH]1)Nc1cccc(Cl)c1` it was 28.9%; in that of `CN(C)c1ccc(-c2ccc(-c3ccc(C(=N)N)cc3)s2)cc1`, -72.7% (active); in that of `COc1cc(C(=O)/C=C/c2c(-c3ccc(F)cc3)nc3sccn23)cc(OC)c1OC`, 41.1%.
With `O=C(NCc1ccccc1)C(Cl)Cl` the figure was 97.4%; with `Cc1cnc([C@]23CC[C@@H](C)[C@H](C)[C@H]2C2=CC[C@@H]4[C@@]5(C)Cc6c([nH]c7ccccc67)C(C)(C)[C@@H]5CC[C@@]4(C)[C@]2(C)CC3)o1`, 28.8% [100 µM].
As to `Cc1ccc(-c2cc(-c3ccc(C)cc3)nc(NCCNc3ccnc4cc(Cl)ccc34)n2)cc1`, the growth is -56.5% (active).
Regarding `C=C(C)[C@@H]1CC[C@]2(C)[C@H](CC[C@@H]3[C@@H]([C@@](C)(O)CCC=C(C)C)CC[C@]32C)[C@@]1(C)CCC(=O)N1CCN(C)CC1`, the growth was 0.566% [100 µM] (active).
With `CCOC(=O)C(C(C)=O)c1nc2sc3cc(Cl)c(Cl)cc3n2c(=O)c1C#N` (stereo not given) the figure was 108%.
With `CCOC(=O)C1=C(C(=O)c2ccc(Br)cc2)C(c2ccc(Br)cc2)NC(=S)N1` (stereo not given) the figure was 100%.
In the case of `CC(C)(C)c1cc(C(=O)Nc2ccccc2C(=O)NCCN)cc(C(C)(C)C)c1` it was 7.64% (active); in that of `COc1cc(-c2nc(SCCC(C)C)nc(Nc3ccc(S(N)(=O)=O)cc3)c2C#N)cc(OC)c1OC`, 26.4%.
In the case of `COc1ccc(C(C(=O)O)c2ccc(OC)cc2)cc1`, the growth is 116%.
With `O=C(Nc1ccc(Nc2ccncc2)cc1)c1ccc([N+](=O)[O-])cc1` the figure was 72.4%; with `Cc1ccc(NC(=O)N[C@@H](Cc2cc(F)cc(F)c2)C(=O)N[C@@H]2C(=O)N3CCC[C@H]3C(=O)N3CCOC[C@H]3C(=O)N[C@@H](C)C(=O)N3C[C@H](C)C[C@H]3C(=O)O[C@H]2C)cc1`, 27.3%; with `CC(C)C1=NOC(=O)C1=Cc1cn(-c2ccccc2)nc1-c1cccc([N+](=O)[O-])c1`, 97%.
`COc1cccc(-c2[nH]c(=S)ncc2C(=O)c2ccccc2)c1`: the growth was 88.4%.
In the case of `Fc1cc2[nH]ncc2c2c3c(c(-c4cn[nH]c4)nc12)CCCC3` it was 1.75% (active); in that of `N#C/C(=C(/O)CCCO)c1nc2ccccc2c(=O)[nH]1`, 95.3%; in that of `O=C(Nc1ccc(CN2CCOCC2)c(C(F)(F)F)c1)c1nc2ccc3[nH]ncc3c2c2c1CCCC2`, 63.3%.
With `CCCCN(CC)CC(CC)Nc1cc(OC)cc2cccnc12` (stereo not given) the figure was 96.3%; with `Nc1ccc(Cl)c([N+](=O)[O-])c1`, 97.7%.
For `O=S(=O)(NCCCNc1nccc(-c2c(-c3cccc(F)c3)nc3occn23)n1)c1cccc2ccccc12`, the growth was 33.5%.
Regarding `CC1(C)C(=O)/C(=C\c2ccco2)C[C@]2(C)[C@H]3CC=C4[C@@H]5C[C@](C)(C(=O)O)CC[C@]5(C)CC[C@@]4(C)[C@]3(C)CC[C@@H]12`, the growth was -67.6% [100 µM] (active).
With `C=CCCC1(C)NC(=O)NC1=O` (stereo not given) the figure was 93.4%; with `CC1Cc2c(Cl)ncnc2N(C)c2ccc(O)cc21` (stereo not given), 28.4%.
Regarding `CSc1nc(N)c(N=Nc2ccc(S(=O)(=O)Nc3nnc(C)s3)cc2)c(=O)[nH]1`, the growth was 115%.
In the case of `Cc1cc(C)c(O)c(CNCCCCCCNCc2cc(C)cc(C)c2O)c1` it was 32%; in that of `CC1Cc2c(Cl)ncnc2N(C)c2ccc(Cl)cc21` (stereo not given), 17.9%; in that of `CC1=CC[C@@H]2C(C)(C)C(=O)CC[C@@]2(C)[C@@H]1COc1ccc2ccc(=O)oc2c1`, 62.2%.
Regarding `Cc1ccc(NC(=S)/N=c2/n(-c3ccccc3)nc3n2CCN3C2=NCCN2)cc1`, the growth is 106%.
In the case of `Cn1c(=O)c(C#N)c(-c2ccco2)n2c(S(=O)(=O)Cc3ccccc3)nnc12` it was 92.8%; in that of `CCOC(=O)c1nn(C2CCCCO2)c2ccc(NC(=O)CSc3nc4ccccc4c(=O)[nH]3)cc12` (stereo not given), 99.4%; in that of `COc1cc(/C=C/C(=O)/C=C/c2ccc(-n3ccnc3C)cc2)ccc1O`, 62.1%.
As for `CC(=O)CC(=O)SC1=NCCS1`, the growth was 87.6%.
For the molecule `Clc1ccc2nc(-c3ccc(-c4ccc(/C=N/NC5=NCCN5)cc4)s3)cn2c1`, the growth is 99.9%.
With `Cc1ccc(-c2cc(-c3ccc(C)cc3)nc(N3CCN(CCNc4ccnc5cc(Cl)ccc45)CC3)n2)cc1` the figure was 59.1%; with `CNc1cc(C(=O)O)nc(NC)n1`, 101%; with `COc1ccc(C2CC(c3cc(OC)c(OC)c(OC)c3)=NN2C(C)=O)cc1OCC(=O)Nc1nc2ccc(C(F)(F)F)cc2s1` (stereo not given), 50.5%.
